Mcl-1 Bim block: human Bim-Mcl-1 interaction inhibition | inhibition, % at 10 µM | Bead-based flow cytometry, Bim peptide-Mcl-1 binding | Q07820 | AID 1009 | 190,000 compounds, 0.1% hits; in the data active = inhibition above about 40%
Target sequence (Q07820 whole entry, looked up): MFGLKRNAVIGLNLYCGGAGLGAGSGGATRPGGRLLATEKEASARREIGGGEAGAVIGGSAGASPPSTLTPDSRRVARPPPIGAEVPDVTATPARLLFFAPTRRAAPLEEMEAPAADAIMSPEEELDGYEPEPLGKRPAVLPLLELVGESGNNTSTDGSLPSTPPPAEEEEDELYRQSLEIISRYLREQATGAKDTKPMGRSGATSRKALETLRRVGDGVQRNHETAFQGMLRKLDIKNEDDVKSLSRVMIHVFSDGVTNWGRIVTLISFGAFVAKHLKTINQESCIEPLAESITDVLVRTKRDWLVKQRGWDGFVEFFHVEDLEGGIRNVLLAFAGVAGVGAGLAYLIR
Mcl1 Bid PPI: disrupts binding of human Mcl-1 to Bid peptide | AID 1021 | TR-FRET Mcl-1/Bid-Dy647 peptide binding, 1536-well | Q07820 | inhibition, % at 21.7 µM | 220,000 compounds, 0.97% hits;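 active = compounds that cut the binding signal by more than half at the single screening dose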;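 also: His-tagged Mcl-1 with europium anti-His antibody binding Bid BH3 peptide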
p47phox inh: blocks human p47phox regulatory protein of NADPH oxidases. p47phox/p22phox peptide binding, fluorescence polarization, 2 h. 220,000 compounds, 0.53% hits. inhibition, % at 24.7 µM;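 active = inhibition above about 30%, limit read from the data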
14-3-3 Bad PPI: disrupts binding of bovine 14-3-3 zeta to phospho-Bad peptide; P63103; TR-FRET 14-3-3zeta/Dy647-pBad peptide displacement, 1 h; inhibition, % at 21.7 µM; 220,000 compounds, 0.71% hits; AID 781;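 active = inhibition above about 70%, limit read from the data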
Target sequence (P63103 whole entry, looked up): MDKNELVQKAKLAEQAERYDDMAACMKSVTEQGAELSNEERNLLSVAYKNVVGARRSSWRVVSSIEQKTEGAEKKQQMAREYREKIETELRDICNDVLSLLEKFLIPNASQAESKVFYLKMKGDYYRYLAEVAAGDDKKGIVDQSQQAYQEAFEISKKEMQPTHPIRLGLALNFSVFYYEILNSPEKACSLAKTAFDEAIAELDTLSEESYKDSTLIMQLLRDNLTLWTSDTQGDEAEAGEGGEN
Mcl1-Noxa inh: disrupts binding of human Mcl-1 to Noxa peptide. TR-FRET Mcl-1/Noxa peptide binding, 2 h. inhibition, % at 21.7 µM. 220,000 compounds, 1.5% hits;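 active = compounds that cut the protein-peptide binding signal by more than 50% relative to plate controls in a single-dose test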;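 also: His-tagged Mcl-1 with rhodamine Noxa BH3 peptide and terbium anti-His antibody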
Hits are given with their value; - = inactive; . = not tested or not shown; [ ] = remark or other dose. In the library only some 3.2% were active in any assay of this set; here they are far more common.

SMILES	Mcl-1 Bim block	Mcl1 Bid PPI	p47phox inh	14-3-3 Bad PPI	Mcl1-Noxa inh
Cc1ccc(C(=O)COC(=O)c2cc(=O)[nH]c3ccccc23)cc1C	-	-	-	-	-
O=c1cnnc(N/N=C/c2c[nH]c3ccccc23)[nH]1	-	-	99	-	-
COc1cccc(OC)c1CC1SC(=O)NC1=O (centres undefined)	-	-	-	-	-
Cc1ccc2cc(/C=N/NC(=O)CN3CCCCC3)c(Cl)nc2c1	-	-	-	-	-
COc1cc(OC)cc(C(=O)N(CCCN2C(=O)c3cccc4cccc(c34)C2=O)c2cccc(OC)c2)c1	-	84	-	-	-
CCOC(=O)C1=C(N)Oc2cc(O)ccc2C1c1cccc([N+](=O)[O-])c1 (centres undefined)	-	-	-	-	-
CCC(C)c1ccccc1NC(=O)C(C)NCCN(C)C (centres undefined)	.	60	-	-	-
CC(N=Cc1cccc(O)c1O)c1ccccc1 (centres undefined)	-	-	-	-	52
COc1ccc(OC)c(NC(=O)CCN2CCCCC2)c1	-	-	-	-	-
O=[N+]([O-])c1cccc(/C=N/NC2CCS(=O)(=O)C2)c1 (centres undefined)	.	-	-	-	-
CCc1ccc2[nH]c(=O)c(C(c3nnnn3CC3CCCO3)N3CCN4CCCC4C3)cc2c1 (centres undefined)	-	95	-	-	-
CC(=O)c1cc2c(cc1NC(=O)CN1CCOCC1)OCO2	-	-	-	-	.
Clc1ccc2c(N/N=C/c3ccccc3Br)ccnc2c1	-	63	-	-	58
COc1ccc(CCNC(=O)C2CCN(S(=O)(=O)c3cccc4nonc34)CC2)cc1OC	-	-	-	-	66
Cc1cc(C(=O)OCC(=O)NCc2ccccc2Cl)c(C)o1	-	-	-	72	-
Cc1cccc(C)c1NC(=O)CSc1nc(COc2ccccc2)nc2ccccc12	-	59	-	-	-
Cc1c(N=C(N)/N=C(\N)Nc2ccc(Br)cc2)c(=O)n(-c2ccccc2)n1C	-	-	-	-	-
Cc1ccc2nc3c(c(C(=O)OCC(=O)NC4CCS(=O)(=O)C4)c2c1)CCCC3 (centres undefined)	-	-	-	-	-
O=C(NNC(=O)c1ccc(O)cc1O)c1ccc(Cl)cc1	-	56.1	-	-	-
C#CCOCCOCCOCCNc1nc(N2CCN(C(=O)[C@H](CCC(=O)O)n3cc(C(N)CC(C)C)nn3)CC2)nc(N2CCN(C(=O)[C@H](Cc3cc4ccccc4[nH]3)n3cc(C(N)CC(C)C)nn3)CC2)n1 (some centres undefined)	-	-	.	-	-
COc1ccc(CNC(=O)c2c(O)c3cccc4c3n(c2=O)CCC4)cc1OC	-	-	54.2	-	-
O=C(O)Cc1c[nH]c2cccc(O)c12	-	-	-	-	81
COc1cc2cccc(OC)c(=O)c2c(OC)c1OC	-	-	-	-	-
Cc1cc(C)c(C)c(OCCCN(C)C)c1	-	53.1	-	-	-
Oc1ccc(Nc2nc(-c3ccc4ccccc4c3)cs2)cc1	-	-	-	-	-
SMILES	Mcl-1 Bim block	Mcl1 Bid PPI	p47phox inh	14-3-3 Bad PPI	Mcl1-Noxa inh
CN(C)c1ccc(/C=C/c2ccc3c4ccccc4ccc3[n+]2-c2ccccc2)cc1	-	-	-	-	84
Clc1ccc(SCCn2cncn2)cc1	-	-	-	73	.
CN(C)c1ccc(/C=C(\C#N)C(=O)c2ccccc2)cc1	.	-	51.7	-	-
O=C(COC(=O)CCNS(=O)(=O)c1ccc2c(c1)OCCO2)NC1CCCc2ccccc21 (centres undefined)	-	76	-	-	-
CC(=O)N(O)CCCCCNC(=O)CCC(=O)N(O)CCCCCNC(=O)CCC(=O)N(O)CCCCCN	-	-	-	71[fluorescence artefact?]	-
CCOc1ccc(C(=O)NC(=S)Nc2ccccc2N2CCC(C)CC2)cc1[N+](=O)[O-]	-	-	-	-	-
CCNC(=O)CC1C(=O)N(CC)C(=S)N1NC(=O)c1ccccc1 (centres undefined)	.	-	-	-	-
S=c1[nH]nc(-c2cccs2)n1/N=C/c1c(Cl)cccc1Cl	-	-	-	-	55.9
CCN(CC)c1ccc(NC(=O)c2ccccc2OCC(=O)OC)cc1	-	-	-	-	81
CN(C)C(=O)c1ccc(Oc2ccc(C(=O)N(C)C)cc2)cc1	-	-	-	-	-
CSc1nc(C)cc(OCC(=O)N/N=C/c2ccccc2O)n1	-	-	-	-	-
CNC(=S)N1CCc2cc(OC)c(OC)cc2C1	.	-	-	-	-
CC1=C(C(=O)OCC(C)C)C(c2ccsc2)NC(=O)N1 (centres undefined)	-	-	-	-	79
CCc1nc(Nc2ccccc2)c2oc3ccccc3c2n1	-	-	-	-	-
C=CCNC(=O)COC(=O)COc1ccc(Cl)cc1	-	-	-	-	-
C=CCN(c1ccccc1)S(=O)(=O)c1cccc(C(=O)O)c1	-	-	-	70	-
O=C1CN(C(=O)c2ccc(Br)o2)C(c2ccccc2)c2cc(F)ccc2N1 (centres undefined)	-	-	-	-	-
COc1ccc2cc3c(N)nn(C(=O)Cc4ccc(Cl)cc4)c3nc2c1	-	66	-	-	-
CCOC(=O)C1=C(C)C(c2ccccc2OC)NC(=S)N1 (centres undefined)	-	-	-	-	-
Nc1nc(N2CCN(c3ccccc3)CC2)n[nH]1	-	-	-	71.9	-
c1ccc(CN(CC2=NCCN2)c2ccccc2)cc1	-	-	-	-	-
c1coc(-c2nc(-c3ccco3)c(-c3ccco3)nc2-c2ccco2)c1	-	97	-	-	109
COc1ccc(S(=O)(=O)N2C(=O)/C(=C3\SC(N)=NC3=O)c3ccccc32)cc1	.	-	-	-	-
O=C(CCNS(=O)(=O)c1c(Cl)cccc1Cl)OCC(=O)c1ccccc1	-	-	-	-	-
C=CCn1c(=O)/c(=C2/SC(C)=C(C)N2CC)s/c1=C1/C(=O)N(CC)C(=S)N1c1ccccc1	-	59	-	-	-
SMILES	Mcl-1 Bim block	Mcl1 Bid PPI	p47phox inh	14-3-3 Bad PPI	Mcl1-Noxa inh
Nc1ccc(NC(=O)c2ccco2)c(Cl)c1	-	-	-	-	-
COc1ccc(C(=O)Nc2sc(C)c(C)c2CN2CC(C)OC(C)C2)cc1 (centres undefined)	-	-	-	-	-
COCCNC(=O)C(NC(=O)C1CCC(C)CC1)C(C)C (centres undefined)	-	-	-	-	-
Cc1cccc(NC(=O)c2cc3cc([N+](=O)[O-])ccc3s2)n1	-	-	-	89.3	59.7
COc1ccc(CCNC(=O)Cc2ccc(OC)c(OC)c2)cc1OC	-	-	-	-	-
O=C(NNC(=O)C1CCN(Cc2ccc(Cl)c(Cl)c2)CC1)c1cccs1	-	-	-	-	-
CCn1c(CNc2cccc(C(F)(F)F)c2)n[nH]c1=S	-	-	-	-	-
O=C(COC(=O)COc1ccc2ccccc2c1)NCC(F)(F)F	-	-	-	-	-
C=CCN1C(=O)/C(=C2/Sc3ccccc3N2CCCS(=O)(=O)O)SC1=S	-	-	-	72	71
O=[N+]([O-])c1ccc(-c2cnc(NO)nc2)cc1	-	-	-	-	-
CCOC(=O)C1=C(C)NC(=O)NC1c1ccsc1 (centres undefined)	-	-	-	-	-

Screening results from PubChem.
